aSyn UTR inh: MLPCN primary screen, SNCA 5' untranslated region | alpha-synuclein 5'UTR reporter, inhibitor activity | inhibition, % (tested at 7.5 µM) | hit rate 0.82% among 300,000 | AID 1813, 2009; in the data active = inhibition above about 60%;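 also: H4 neuroglioblastoma cells stably carrying SNCA 5'UTR luciferase fusion; 0% = DMSO wells and 100% = positive control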
Platelet DG rel: inhibitors of platelet dense granule secretion, primary screen, cell-based, MLPCN, human platelets; human platelet-rich plasma, SFLLRN dense granule ATP release, luminescence; inhibition, %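 (compounds screened at 7.5 µM in platelet-rich plasma)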; hit rate 0.22% among 300,000; AID 1663, 2009;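 active = mean replicate score, as percent of positive control, at or above 50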
HIF act: HIF pathway transcriptional activators, primary screen, cell-based, U2OS HRE-luciferase, luminescence. hit rate 0.32% among 300,000. activation, % at 7.5 µM (by protocol). U2OS HRE-luciferase reporter; normalized: DMSO 0%, desferrioxamine 100%;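 active = mean activation of at least 10% of the iron chelator positive control signal, with at least half of replicates also reaching 10%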
Wee1 degr inh: Wee1 degradation inhibitors, primary screen, cell-based, HeLa, Wee1K328M-luciferase, luminescence; hit rate 1.2% among 220,000; reporter increase, % at 5 µM; Wee1-like protein kinase (Homo sapiens), P30291; AID 1321, 2008; HeLa Luc-Wee1K328M stability; 100% = proteasome inhibitor MG132 effect;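 active = activation above the mean of all tested compounds plus 3 SD, set per screening run, cut at about 8.8% in these data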;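 also: cells exposed to compound for 20 h before luminescence read; 0% = DMSO alone and 100% = MG132 at 30 µM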
Target sequence (P30291 whole entry K328M): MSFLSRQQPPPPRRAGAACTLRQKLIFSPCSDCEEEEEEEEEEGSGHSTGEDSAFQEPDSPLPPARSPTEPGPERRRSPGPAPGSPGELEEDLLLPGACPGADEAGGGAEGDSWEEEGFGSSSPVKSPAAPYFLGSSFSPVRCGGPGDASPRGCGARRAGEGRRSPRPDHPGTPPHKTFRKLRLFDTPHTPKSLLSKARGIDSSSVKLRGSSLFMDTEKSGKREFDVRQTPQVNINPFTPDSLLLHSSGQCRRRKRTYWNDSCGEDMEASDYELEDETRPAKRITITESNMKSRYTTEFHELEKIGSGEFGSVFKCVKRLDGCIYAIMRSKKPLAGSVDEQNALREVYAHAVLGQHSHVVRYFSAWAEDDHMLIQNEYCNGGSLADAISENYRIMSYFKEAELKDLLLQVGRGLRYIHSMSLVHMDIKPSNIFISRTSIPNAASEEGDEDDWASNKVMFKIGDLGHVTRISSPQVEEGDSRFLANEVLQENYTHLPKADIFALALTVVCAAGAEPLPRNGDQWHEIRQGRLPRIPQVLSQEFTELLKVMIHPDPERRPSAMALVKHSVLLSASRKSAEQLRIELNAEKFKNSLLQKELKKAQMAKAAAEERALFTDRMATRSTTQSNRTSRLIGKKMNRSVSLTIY
KLF5 inhibitor: KLF5 expression inhibitors, primary screen, DLD-1 cells, luminescence; DLD-1 KLF5 promoter-luciferase reporter; hit rate 0.23% among 290,000; inhibition, % at 5 µM;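 active = inhibition above a per-plate limit of that plate's mean compound inhibition plus 3 SD, cut at about 60% in these data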;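 also: 0% = DMSO wells and 100% = LY294002 at 200 µM; higher means less KLF5 promoter-driven luciferase light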
An asterisk follows results filed as active; . = not tested or not shown. Only some compounds are listed: those with a hit (about 2.1% of all), similar ones and a draw of the others.

SMILES	aSyn UTR inh	Platelet DG rel	HIF act	Wee1 degr inh	KLF5 inhibitor
Cc1cc(C2=NNC(=NC3CCCCC3)SC2)c(C)n1-c1c(C)n(C)n(-c2ccccc2)c1=O	-3	8	0	1	-4
O=C1NC(=O)C2(CCC(C(=O)O)C2)N1 (centres undefined)	19	50*	0	-1	18
NC(=O)c1ccc(/C=N/O)nc1	32	-3	1	1	24
Cc1ccc(C(=O)Nc2ccc(C(=O)N3CCCCC3)cc2)cc1	-35	-2	0	-1	-14
O=C(Nc1ccc(S(=O)(=O)Nc2cnc3ccccc3n2)cc1)c1cc(F)c(F)cc1Cl	-3	-7	-1	.	-14
Cc1cccc(N(CC(=O)Nc2cccnc2)S(C)(=O)=O)c1	-10	4	0	0	-28
CSc1ccc(CN2CCC(Oc3ccc(C(=O)N4CCCC4)cc3)CC2)cc1	10	3	0	.	-42
CC(Oc1cccc(Cl)c1)C(=O)Nc1nc(-c2ccccn2)cs1 (centres undefined)	64*	-3	2	.	.
S=C(NCC1CCCO1)N1CCc2ccccc2C1 (centres undefined)	-23	-17	0	.	-40
CCN1/C(=C/C=C/c2sc3ccccc3[n+]2CC)Sc2ccccc21	40	18	-1	.	.
Cc1ccc(C(C)C)c(OCc2ccc(C(=O)N/N=C/c3cccc(O)c3O)cc2)c1	108*	19	70*	9	34
O=C(CN1CCCCC1)N1CCCc2ccccc21	6	4	90*	2	5
COc1ccc(N=C2C(=Nc3ccc(OC)cc3)N(c3ccc(N(C)C)cc3)C(=S)N2c2ccc(OC)cc2)cc1	99*	7	1	3	-25
O=C(Nc1cccc(-c2cn3ccccc3n2)c1)C1CC1	-47	-2	37*	3	-17
CN(C)c1cccc(/C=C(\C#N)c2ccccc2)c1	-155	-9	1	10.0*	-25
O=C(Cc1ccccc1)Nc1cc([N+](=O)[O-])ccc1N1CCOCC1	-5	-6	0	-1	-21
Cn1c(O)c(N=NC(=S)Nc2ccccc2F)c2cc(S(=O)(=O)N3CCOCC3)ccc21	95*	-6	1	-1	-6
Cc1cc(N/N=C/c2ccccc2O)c2ccccc2n1	-113	-13	3	.	-56
NC(=NCCc1ccccc1)NC(=O)c1cc(Cl)ccc1O	-108	4	0	.	.
CCCc1c(C(=O)Nc2cc(C(C)(C)C)on2)cnn1-c1ccccc1	-10	7	0	9.8*	6
CCCCCCCCCCCCCCCCn1cc[n+](C)c1	141*	-2	-5	-5	8
CN(C)c1ccc(/C=C(\C#N)C(=O)c2ccccc2)cc1	6	3	1	9.3*	1
CC1CCN(c2ccccc2NC(=O)c2ccc(F)cc2)CC1	13	0	-1	9.5*	-16
COc1ccc(CO/N=C/c2c(C)[nH]c(=O)[nH]c2=O)cc1	2	72*	-1	6	19
Nc1ccccc1SCc1cn2ccccc2n1	-41	10	2	-1	-115
SMILES	aSyn UTR inh	Platelet DG rel	HIF act	Wee1 degr inh	KLF5 inhibitor
Cc1ccc(S(=O)(=O)N2CCN(C3CC(=O)N(CCc4ccccc4)C3=O)CC2)cc1C (centres undefined)	29	-3	0	9.9*	-20
O=C(NCc1ccco1)c1ccc(COc2cccc3ccccc23)cc1	33	-9	-1	4	-47
O=C(NCc1ccco1)c1ccc(COc2ccccc2Cl)cc1	-55	7	0	13*	-42
CN1CCN(Cn2cc(/C=C/C(=O)c3ccccc3)c3ccccc32)CC1	-312	14	3	10*	-215
O=C(OCc1ccc(Cl)cc1Cl)c1ccncc1	0	0	.	3	3
CC(=O)Nc1ccc(C#Cc2ccc(NC(C)=O)cc2)cc1	74*	3	-4	1	-28
O=C(NCCc1ccc(Cl)cc1)c1ccc2c(c1)OCCO2	-38	3	-4	.	-121
Cc1nnc(N2CCOCC2)c2nn(-c3ccccc3)c(C)c12	5	3	0	-1	-23
CC(Oc1ccc(Br)cc1)C(=O)Nc1ccc(N2CCOCC2)cc1N1CCOCC1 (centres undefined)	4	4	-1	.	.
C[n+]1ccn(CC(=O)c2cccs2)c1	6	1	1	.	14
O=C(Nc1nc(-c2cccs2)cs1)c1ccc(S(=O)(=O)N2CCCCC2)cc1	-13	12	0	-2	-6
C=CCn1c(O)c(N=NC(=S)Nc2ccccc2C)c2cc(S(=O)(=O)N3CCOCC3)ccc21	80*	5	0	-1	3
O=C(NCCCN1CCOCC1)C(=O)N/N=C/c1c2ccccc2cc2ccccc12	67*	-11	0	-2	-2
COC(=O)c1ccc(OC(=O)C2CSC3(C)CCC(=O)N23)cc1 (centres undefined)	-7	.	0	.	.
O=C(c1ccc(OC2CCN(CCc3ccccc3)CC2)cc1)N1CCCC(CCCO)C1 (centres undefined)	-1	-2	44*	.	-8
Cc1ccc(Cl)cc1N1CCN(C(=O)c2noc(C(C)C)c2[N+](=O)[O-])CC1	-24	-9	-1	.	-21
Cc1ccc(N(C)S(=O)(=O)c2ccc(-c3cnc(C4CC4)o3)cc2)cc1	84*	10	0	.	52
CCOC(=O)c1sc(N(Cc2ccccc2)C(=O)COC(=O)c2ccccc2O)nc1C	-39	-5	0	1	-32
Cc1nn(CCCC(=O)Nc2cccnc2)c(C)c1[N+](=O)[O-]	-5	1	0	-2	2
CCC1CCCCN1CCCNC(=O)Cn1ncn2nc(-c3ccc(OC)cc3)cc2c1=O (centres undefined)	-61	-12	3	.	-25
CCN(CC)CCCNC1=C(Cl)C(=O)c2ccccc2C1=O	76*	-2	-6	-1	-3
COc1ccc(-c2csc(Nc3ccc(S(N)(=O)=O)cc3)n2)cc1OC	62*	-1	0	-3	-25
CCN(CC)S(=O)(=O)c1cccc(C(=O)N/N=C/c2cccc(O)c2O)c1	66*	2	7	-1	-22
Cc1nnc(NC(=O)c2nn(CC(C)C)c(=O)c3ccccc23)s1	20	0	0	10*	-11
CCCN1C(=O)c2ccc(C(=O)Nc3ccccc3C(=O)O)cc2C1=O	6	1	-1	.	-49
Cc1cccc(C)c1NS(=O)(=O)c1ccc(-c2cnc(C3CC3)o2)cc1	103*	-3	1	.	47
CC1CCC2(CC1)NC(=O)N(CC(=O)N1CCN(S(=O)(=O)c3ccccc3)CC1)C2=O (centres undefined)	-9	7	2	9.7*	-16

Bioassay records deposited in PubChem BioAssay by several laboratories.
